Read-out in assay [1]: Interleukin 17F (IL17F), IL17F (gene 112744)
The assay is described as follows: BSK_BT_xIL17F: BioMAP Diversity Plus: BT Assay for Interleukin 17F (IL17F) Biomarker Activity (AID 2284243). Conditions: primary human B cells with PBMC. The gist of the method:
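Luminex readout of IL-17F secretion, 24 h; cells: human B cells with PBMC; positive-direction analysis, DMSO control.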

Read-out in assay [2]: Actin alpha 1 (ACTA1), ACTA1 (gene 58)
Put plainly: BSK_MyoF_ACTA1: BioMAP Diversity Plus: MyoF Assay for Actin alpha 1 (ACTA1) Biomarker Activity (AID 2284244). Conditions: primary human lung fibroblasts. The gist of the method:
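Lung fibroblasts, human primary, 24 h compound exposure → a-SMA ELISA. Positive-direction fit vs DMSO control.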

Read-out in assay [3]: Interleukin 2 (IL2), IL2 (gene 3558)
Put plainly: BSK_BT_xIL2: BioMAP Diversity Plus: BT Assay for Interleukin 2 (IL2) Biomarker Activity (AID 2284245). To be noted: primary human B cells with PBMC. The gist of the method: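 B cell + PBMC co-culture (human primary), compound added, 24 h incubation; secreted IL-2 measured multiplexed on Luminex xMAP; gain-of-signal fit vs DMSO.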

Read-out in assay [4]: Basic fibroblast growth factor (bFGF), FGF2 (gene 2247)
The assay is described as follows: BSK_MyoF_bFGF: BioMAP Diversity Plus: MyoF Assay for Basic fibroblast growth factor (bFGF) Biomarker Activity (AID 2284246). Conditions: primary human lung fibroblasts. The method, boiled down: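 ELISA-measured bFGF level serves as the read-out, taken 24 h after chemical dosing of human lung fibroblasts. Values represent signal gain over the DMSO negative control.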

Read-out in assay [5]: Collagen IV, COL4A1 (gene 1282)
Put plainly: BSK_MyoF_CollagenIV: BioMAP Diversity Plus: MyoF Assay for Collagen IV Biomarker Activity (AID 2284247). Conditions: primary human lung fibroblasts. The method, boiled down:
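Steps: dose human lung fibroblasts; culture 24 h; quantify Collagen IV by ELISA; fit increase versus DMSO control. Parallel SRB total-protein staining (0.1% SRB after 10% TCA fixation, 560 nm) tracks overt cytotoxicity.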

Read-out in assay [6]: Monokine induced gamma interferon (MIG), CXCL9 (gene 4283)
The assay is described as follows: BSK_KF3CT_MIG: BioMAP Diversity Plus: KF3CT Assay for Monokine induced gamma interferon (MIG) Biomarker Activity (AID 2284248). Conditions: primary human keratinocytes with fibroblasts. On the procedure: BSK_KF3CT is a cell-based, multiplexed-readout assay that uses keratinocytes and foreskin fibroblasts, a human skin primary cell co-culture, with measurements taken at 24 hours after chemical dosing in a 96-well plate.BSK_KF3CT_MIG is an assay component measured in the BSK_KF3CT assay. It measures MIG antibody related to regulation of gene expression using ELISA technology.Data from the assay component BSK_KF3CT_MIG was analyzed at the endpoint, BSK_KF3CT_MIG, in the positive analysis fitting direction relative to DMSO as the negative control and baseline of activity. Using a type of binding reporter, gain or loss-of-signal activity can be used to understand protein changes. To generalize the intended target to other relatable targets, this assay endpoint is annotated to the 'cytokine' intended target family, where the subfamily is 'chemotactic factor'.
The levels of cell surface (or secreted, indicated by the prefix "s") biomarker endpoints were measured by ELISA. Overt cytotoxicity to cells in confluent adherent cultures (all systems other than the BT system) was assessed by measuring total protein levels using sulforhodamine B (SRB) staining in parallel cultures at the time of biomarker measurements, indicated as SRB endpoints. For proliferation assays for adherent cell types, individual cell types are cultured at sub-confluence and relative cell numbers quantified by SRB staining at time points optimized for each system (48 h: 3C and CASM3C systems; 72 h: BT and HDF3CGF systems; 96 h: SAg system). SRB was performed by staining cells with 0.1% SRB after fixation with 10% TCA and reading wells at 560 nm.Viability and proliferation of PBMC (T cells) was quantified by Alamar Blue reduction for the SAg and BT systems. […] Then, Alamar Blue (20 uL/well) (Invitrogen, Cat DAL1100) was added for 6 h, and the plates were read with a fluorescence microplate reader at 546/580 nm (excitation/emission). […] Plates were read after 6 h.

Read-out in assay [7]: Collagen I, COL1A1 (gene 1277)
The assay is described as follows: BSK_hDFCGF_CollagenI: BioMAP Diversity Plus: hDFCGF Assay for Collagen I Biomarker Activity (AID 2284250). To be noted: primary human foreskin fibroblasts. The method, boiled down:
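Human skin primary fibroblasts dosed with test chemical, harvested at 24 h, Collagen I quantified by ELISA; parallel SRB staining (0.1% SRB after 10% TCA fixation, 560 nm) tracked cytotoxicity.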

Read-out in assay [8]: Interferon-inducible T-cell alpha chemoattractant (ITAC), CXCL11 (gene 6373)
Put plainly: BSK_hDFCGF_ITAC: BioMAP Diversity Plus: hDFCGF Assay for Interferon-inducible T-cell alpha chemoattractant (ITAC) Biomarker Activity (AID 2284251). Conditions: primary human foreskin fibroblasts. The gist of the method:
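Fibroblasts (human foreskin, primary) are treated with chemical, cultured 24 h, then assayed for I-TAC by ELISA. Overt toxicity is checked in parallel cultures by sulforhodamine B staining of total protein at the same time point.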

Each structure is given as a SMILES string. The source made the active and inactive calls. How the source made its calls: active means hit-call score of the fitted dose curve at least 0.9, where 1 is the maximum; inactive means score below 0.9.

Here are results for 28 compounds from PubChem BioAssay (EPA / NIEHS).

For `C[C@]12CC[C@@H](O)C[C@@H]1CC[C@@H]1[C@@H]2CC[C@]2(C)C(=O)CC[C@@H]12`, the result in assay [1], in assay [2], in assay [3], in assay [4] and in assay [5] was inactive.
As to `CCOC(=O)CC(=O)CCl`, the results for the AC50 in assay [1] and in assay [3] were 12.4 µM (active) and 20 µM (active), respectively. The result in assay [2], in assay [4] and in assay [5] was inactive.
As for `N#CCCC(Br)(C#N)CBr` (stereo unspecified), the half-maximal activity concentration (AC50) (as a rule, the concentration giving half of the maximal activity seen) in assay [1] was 9.32 µM (active); in assay [2] it was 12 µM (active); in assay [3], 11 µM (active); in assay [4], 25 µM (active); in assay [5] it was 0.914 µM (active).
For the compound `CCN(CC)C(=O)C(Cl)=C(C)OP(=O)(OC)OC`, the outcome in assay [1], in assay [3], in assay [4] and in assay [5] was inactive. For the same compound, the concentration at half-maximal activity (AC50) in assay [2] was 0.0702 µM (active).
Take `O=[N+]([O-])c1cccc2ccccc12`: the result in assay [1], in assay [2], in assay [3], in assay [4] and in assay [5] was inactive.
Turning to `Cc1c([N+](=O)[O-])c(C)c([N+](=O)[O-])c(C(C)(C)C)c1[N+](=O)[O-]`, the half-maximal activity concentration (AC50) in assay [1] is 28.1 µM (active); in assay [2], 33 µM (active). The result in assay [3], in assay [4] and in assay [5] was inactive.
For `O=C(Cc1ccccc1)OCCc1ccccc1`, the result in assay [6], in assay [7] and in assay [8] was inactive.
As to `CC(C)(COCC1CO1)COCC1CO1` (stereo unspecified), the AC50 in assay [1] was 24.5 µM (active). Moreover, the result in assay [2], in assay [3], in assay [4] and in assay [5] was inactive.
Take `Cc1cc(C(C)(C)c2ccc(O)c(C)c2)ccc1O`: the outcome in assay [1], in assay [3], in assay [4] and in assay [5] was inactive. In addition, the half-maximal activity concentration (AC50) in assay [2] is 19 µM (active).
As for `Oc1cccc(-c2ccccc2)c1`, the outcome in assay [1], in assay [3], in assay [4] and in assay [5] was inactive. The concentration at half-maximal activity (AC50) in assay [2] was 33.6 µM (active).
For the compound `Cc1ccc2nc3sc(=O)sc3nc2c1`, the result in assay [1], in assay [2], in assay [3], in assay [4] and in assay [5] was inactive.
Regarding `CC(C)N(C(=O)CCl)c1ccccc1`, the concentration at half-maximal activity (AC50) was 8.76 µM (active) in assay [1]; 2.84 µM (active) in assay [2]; 11.8 µM (active) in assay [3]; 4 µM (active) in assay [4]; 4.16 µM (active) in assay [5].
On the same counts, the results for `O=C1C=CC(=O)c2ccccc21` are 0.61 µM (active), 4.42 µM (active), 0.714 µM (active), 4.17 µM (active) and 2.56 µM (active).
In the case of `Cc1cccc(OP(=O)(Oc2cccc(C)c2)Oc2cccc(C)c2)c1`, the result in assay [1], in assay [2], in assay [3] and in assay [4] was inactive. Moreover, the AC50 in assay [5] was 0.0382 µM (active).
Turning to `CC(C)=CC1C(C(=O)OCc2cccc(Oc3ccccc3)c2)C1(C)C` (stereo unspecified), the AC50 in assay [1] and in assay [3] was 20 µM (active) throughout. For the same compound, the result in assay [2], in assay [4] and in assay [5] was inactive.
Take `CC(C=O)Cc1ccc2c(c1)OCO2` (stereo unspecified): the result in assay [1], in assay [2], in assay [3], in assay [4] and in assay [5] was inactive.
On to `CCOP(=O)(OCC)OC(=CCl)c1ccc(Cl)cc1Cl`, for which the result in assay [1], in assay [4] and in assay [5] was inactive. Also, the figures for the half-maximal activity concentration (AC50) in assay [2] and in assay [3] were 30.5 µM (active) and 20 µM (active), respectively.
Regarding `CCOP(=S)(OCC)OP(=S)(OCC)OCC`, the outcome in assay [1], in assay [2], in assay [3], in assay [4] and in assay [5] was inactive.
Consider `Cc1cc(Cl)ccc1OC(C)C(=O)O` (stereo unspecified), for which the result in assay [1], in assay [2], in assay [3], in assay [4] and in assay [5] was inactive.
For `c1ccc(-c2cccc(-c3ccccc3)c2)cc1`, the AC50 in assay [1] is 22.6 µM (active); in assay [2] it was 20 µM (active). Besides, the result in assay [3], in assay [4] and in assay [5] was inactive.
Take `Cc1ccccc1OP(=O)(Oc1ccccc1)Oc1ccccc1`: the outcome in assay [1], in assay [3], in assay [4] and in assay [5] was inactive. The concentration at half-maximal activity (AC50) in assay [2] is 20 µM (active).
Consider `O=C(O)COc1cc(Cl)c(Cl)cc1Cl`, for which the outcome in assay [1], in assay [2], in assay [3], in assay [4] and in assay [5] was inactive.
Take `OC(Cc1ccccc1Cl)(Cn1cncn1)C1(Cl)CC1` (stereo unspecified): the outcome in assay [1], in assay [2], in assay [3], in assay [4] and in assay [5] was inactive.
Regarding `CCOC(=O)CCN(SN(C)C(=O)Oc1cccc2c1OC(C)(C)C2)C(C)C`, the AC50 in assay [1] is 30 µM (active); in assay [2] it was 29.3 µM (active); in assay [3], 36.3 µM (active). For the same compound, the outcome in assay [4] and in assay [5] was inactive.
`[Cl][Sn]([c]1ccccc1)([c]1ccccc1)[c]1ccccc1`: the half-maximal activity concentration (AC50) was 0.302 µM (active) in assay [1]; 0.102 µM (active) in assay [2]; 0.395 µM (active) in assay [3]; 0.324 µM (active) in assay [4]; 0.286 µM (active) in assay [5].
For the compound `C=CC(Cl)CCl` (stereo unspecified), the outcome in assay [1], in assay [2], in assay [3] and in assay [4] was inactive. For the same compound, the concentration at half-maximal activity (AC50) in assay [5] was 0.0311 µM (active).
Regarding `OCCCCO`, the result in assay [6], in assay [7] and in assay [8] was inactive.
Consider `CC(C)(C)c1cc([N+](=O)[O-])cc(C(C)(C)C)c1O`, for which the half-maximal activity concentration (AC50) was 13 µM (active) in assay [1], 20 µM (active) in assay [3] and 0.396 µM (active) in assay [5]. The result in assay [2] and in assay [4] was inactive.
